Test results as given in PubChem BioAssay AID1159580 (chemical genetic matrix, 2015).
“And” between values parts separate entries of the source, which are not always exact repeats. Equal values may be shown once. In all, about 5,500 compounds went through this assay and about 2,000 (36%) were called active. Inconclusive results (about 18%) are left out. Rule as the data show it: active = normalized growth mostly below about 0.91 (no sharp cut-off); inconclusive = no clear call, values can overlap the other calls; inactive = mostly above about 0.92. Some of the results follow.

Test: chemical genetic growth profiling, strain panel (AID 1159580);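 also: tested at 20 µM; growth read once vehicle control cultures reached saturation at 30 °C; 1 = growth at the plate median or of vehicle wells; lower values mean less growth of the strain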
Conditions: S. cerevisiae deletion strains, growth OD

Measured: normalized growth

Cc1cc(C(C)(C)CC(C)(C)C)ccc1OCCOCC[N+](C)(C)Cc1ccccc1
active: locus YAL013W, strain DEP1, active compounds read low 0.056 | locus YAL021C, strain ccr4, active compounds read low 0.0621 | locus YAL026C, strain drs2, active compounds read low 0.0577 | locus YAL030W, strain snc1, active compounds read low 0.0548 | locus YBL061C, strain skt5, active compounds read low 0.0577 | locus YBR009C, strain hhf1, active compounds read low 0.0593 | locus YBR021W, strain FUR4, active compounds read low 0.0884 | locus YBR023C, strain chs3, active compounds read low 0.0588 | locus YBR171W, strain sec66, active compounds read low 0.0729 | locus YBR229C, strain ROT2, active compounds read low 0.0513 | locus YBR231C, strain swc5, active compounds read low 0.0584 | locus YBR279W, strain paf1, active compounds read low 0.0568 | locus YCL011C, strain gbp2, active compounds read low 0.0539 | locus YCL016C, strain dcc1, active compounds read low 0.0604 | locus YCL029C, strain bik1, active compounds read low 0.0578 | locus YCL061C, strain MRC1, active compounds read low 0.0639 | locus YCL069W, strain vba3, active compounds read low 0.0588 | locus YCR088W, strain abp1, active compounds read low 0.0592 | locus YDL005C, strain med2, active compounds read low 0.0722 | locus YDL035C, strain GPR1, active compounds read low 0.0517 | locus YDL040C, strain nat1, active compounds read low 0.0573 | locus YDL074C, strain BRE1, active compounds read low 0.0803 | locus YDL101C, strain DUN1, active compounds read low 0.0608 | locus YDL134C, strain PPH21, active compounds read low 0.0535 | locus YDL185W, strain tfp1, active compounds read low 0.0735 | locus YDL192W, strain arf1, active compounds read low 0.0575 | locus YDR001C, strain nth1, active compounds read low 0.0561 | locus YDR069C, strain doa4, active compounds read low 0.0594 | locus YDR101C, strain arx1, active compounds read low 0.0572 | locus YDR137W, strain rgp1, active compounds read low 0.0892 | locus YDR159W, strain sac3, active compounds read low 0.0785 | locus YDR162C, strain NBP2, active compounds read low 0.0508 | locus YDR195W, strain ref2 0.112 | locus YDR297W, strain sur2, active compounds read low 0.0548 | locus YDR318W, strain mcm21, active compounds read low 0.0609 | locus YDR334W, strain swr1, active compounds read low 0.0602 | locus YDR335W, strain msn5, active compounds read low 0.0584 | locus YDR388W, active compounds read low 0.0542 | locus YDR392W, strain spt3, active compounds read low 0.0691 | locus YDR502C, strain sam2, active compounds read low 0.0626 | locus YEL003W, strain gim4, active compounds read low 0.0521 | locus YEL037C, strain rad23, active compounds read low 0.0554 | locus YEL061C, strain CIN8 (second series), active compounds read low 0.0588 | locus YEL061C, strain CIN8, active compounds read low 0.0504 | locus YER015W, strain faa2, active compounds read low 0.0619 | locus YER016W, strain bim1, active compounds read low 0.0588 | locus YER110C, active compounds read low 0.0699 | locus YER111C, strain swi4, active compounds read low 0.0695 | locus YER155C, strain BEM2 (second series), active compounds read low 0.0851 | locus YER155C, strain BEM2, active compounds read low 0.0684 | locus YER167W, strain BCK2, active compounds read low 0.0531 | locus YFR010W, strain ubp6, active compounds read low 0.0641 | locus YGL078C, strain dbp3, active compounds read low 0.0843 | locus YGL086W, strain mad1, active compounds read low 0.0561 | locus YGL167C, strain pmr1, active compounds read low 0.0723 | locus YGL173C, strain kem1, active compounds read low 0.0635 | locus YGL227W, strain vid30, active compounds read low 0.0611 | locus YGL240W, strain doc1, active compounds read low 0.0709 | locus YGL248W, strain PDE1, active compounds read low 0.05 | locus YGL253W, strain hxk2, active compounds read low 0.0523 | locus YGR135W, strain pre9, active compounds read low 0.0617 | locus YGR252W, strain gcn5, active compounds read low 0.165 | locus YHR013C, strain ard1, active compounds read low 0.0989 | locus YHR027C, strain rpn1, active compounds read low 0.0592 | locus YHR030C, strain SLT2, active compounds read low 0.0522 and 0.101 | locus YHR079C, strain IRE1 (second series), active compounds read low 0.0549 | locus YHR079C, strain IRE1, active compounds read low 0.104 | locus YHR094C, strain hxt1, active compounds read low 0.0561 | locus YHR129C, strain ARP1, active compounds read low 0.0578 | locus YHR142W, strain chs7, active compounds read low 0.072 | locus YHR200W, strain rpn10, active compounds read low 0.0568 | locus YIL066C, strain RNR3, active compounds read low 0.054 | locus YIL073C, strain SPO22, active compounds read low 0.12 | locus YIL125W, strain kgd1, active compounds read low 0.0749 | locus YIR030C, strain dcg1, active compounds read low 0.0563 | locus YJL092W, strain hpr5, active compounds read low 0.0568 | locus YJL095W, strain BCK1 (second series), active compounds read low 0.0554 | locus YJL095W, strain BCK1, active compounds read low 0.0585 and 0.103 | locus YJL115W, strain asf1, active compounds read low 0.0691 | locus YJL129C, strain trk1, active compounds read low 0.0794 | locus YJL134W, strain LCB3, active compounds read low 0.0506 | locus YJL154C, strain vps35, active compounds read low 0.0594 | locus YJL164C, strain tpk1, active compounds read low 0.057 | locus YJL166W, strain qcr8, active compounds read low 0.0596 | locus YJL168C, strain set2, active compounds read low 0.0557 | locus YJL187C, strain SWE1 (second series), active compounds read low 0.0514 | locus YJL187C, strain SWE1, active compounds read low 0.0563 | locus YJR043C, strain POL32, active compounds read low 0.0648 | locus YJR066W, strain TOR1, active compounds read low 0.00362 | locus YKL009W, strain mrt4, active compounds read low 0.213 | locus YKL068W, active compounds read low 0.172 | locus YKL085W, strain MDH1 (second series), active compounds read low 0.0866 | locus YKL085W, strain MDH1, active compounds read low 0.0866 | locus YKL160W, strain elf1, active compounds read low 0.0603 | locus YKR001C, strain vps1, active compounds read low 0.0608 | locus YKR026C, strain gcn3, active compounds read low 0.0637 | locus YKR091W, strain srl3, active compounds read low 0.0576 | locus YLL001W, strain dnm1, active compounds read low 0.0592 | locus YLL026W, active compounds read low 0.056 | locus YLL041C, strain sdh2, active compounds read low 0.0575 | locus YLR027C, strain aat2, active compounds read low 0.0549 | locus YLR039C, strain RIC1, active compounds read low 0.0893 | locus YLR058C, strain SHM2, active compounds read low 0.052 | locus YLR102C, strain apc9, active compounds read low 0.0571 | locus YLR113W, strain HOG1, active compounds read low 0.119 | locus YLR221C, strain rsa3, active compounds read low 0.0575 | locus YLR258W, strain gsy2, active compounds read low 0.0566 | locus YLR262C, strain YPT6 (second series), active compounds read low 0.0719 | locus YLR262C, strain YPT6, active compounds read low 0.0979 | locus YLR268W, strain sec22, active compounds read low 0.0813 | locus YLR320W, strain mms22, active compounds read low 0.0724 | locus YLR330W, strain CHS5, active compounds read low 0.0528 | locus YLR342W, strain FKS1 (second series), active compounds read low 0.0706 | locus YLR342W, strain FKS1, active compounds read low 0.0618 | locus YLR357W, strain rsc2, active compounds read low 0.114 | locus YLR370C, strain arc18, active compounds read low 0.0577 | locus YLR371W, strain rom2, active compounds read low 0.0597 | locus YLR384C, strain iki3, active compounds read low 0.0598 | locus YLR418C, strain cdc73, active compounds read low 0.0929 | locus YML016C, strain PPZ1, active compounds read low 0.0514 | locus YML032C, strain rad52, active compounds read low 0.0687 | locus YML120C, strain ndi1, active compounds read low 0.0557 | locus YML124C, strain tub3, active compounds read low 0.0571 | locus YMR058W, strain fet3, active compounds read low 0.0582 | locus YMR078C, strain ctf18, active compounds read low 0.0671 | locus YMR125W, strain sto1, active compounds read low 0.073 | locus YMR129W, active compounds read low 0.0561 | locus YMR205C, strain PFK2, active compounds read low 0.0818 | locus YMR223W, strain ubp8, active compounds read low 0.0638 | locus YMR231W, strain pep5, active compounds read low 0.0634 | locus YMR307W, strain GAS1, active compounds read low 0.113 | locus YNL067W, strain RPL9B, active compounds read low 0.051 | locus YNL071W, strain lat1, active compounds read low 0.0592 | locus YNL153C, strain GIM3, active compounds read low 0.0542 | locus YNL183C, strain NPR1, active compounds read low 0.00188 | locus YNL209W, strain ssb2, active compounds read low 0.0576 | locus YNL233W, strain BNI4, active compounds read low 0.0574 | locus YNL248C, strain rpa49, active compounds read low 0.0804 | locus YNL250W, strain rad50, active compounds read low 0.109 | locus YNL271C, strain bni1, active compounds read low 0.0656 | locus YNL298W, strain CLA4, active compounds read low 0.0604 | locus YNL307C, strain MCK1, active compounds read low 0.0681 | locus YNL322C, strain KRE1 (second series), active compounds read low 0.0636 | locus YNR049C, strain mso1, active compounds read low 0.0552 | locus YNR052C, strain pop2, active compounds read low 0.0587 | locus YOL006C, strain TOP1, active compounds read low 0.115 | locus YOL147C, strain pex11, active compounds read low 0.0557 | locus YOR001W, strain rrp6, active compounds read low 0.0651 | locus YOR061W, strain CKA2, active compounds read low 0.0485 | locus YOR069W, strain VPS5, active compounds read low 0.0867 | locus YOR070C, strain gyp1, active compounds read low 0.0566 | locus YOR080W, strain dia2, active compounds read low 0.0634 | locus YOR083W, strain WHI5, active compounds read low 0.0581 | locus YOR106W, strain vam3, active compounds read low 0.0627 | locus YOR136W, strain idh2, active compounds read low 0.0687 | locus YOR144C, strain elg1, active compounds read low 0.0552 | locus YOR184W, strain ser1, active compounds read low 0.0763 | locus YOR231W, strain MKK1, active compounds read low 0.103 | locus YOR265W, strain rbl2, active compounds read low 0.055 | locus YOR270C, strain vph1, active compounds read low 0.0945 | locus YOR290C, strain snf2, active compounds read low 0.0584 | locus YOR316C, strain cot1, active compounds read low 0.056 | locus YPL051W, strain arl3, active compounds read low 0.0608 | locus YPL055C, strain LGE1, active compounds read low 0.0718 | locus YPL078C, strain atp4, active compounds read low 0.0619 | locus YPL106C, strain sse1, active compounds read low 0.0907 | locus YPL240C, strain hsp82, active compounds read low 0.057 | locus YPL256C, strain CLN2, active compounds read low 0.105 | locus YPR119W, strain clb2, active compounds read low 0.0584 | locus YPR141C, strain kar3, active compounds read low 0.0826 | locus YPR163C, strain tif3, active compounds read low 0.0658 | locus YPR167C, strain met16, active compounds read low 0.059 | strain wtn01, active compounds read low 0.0645
